About 83,000 compounds went through this panel and 20% of them were active in at least one assay; those are over-represented in the sample as a whole.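 Values shown are percent growth following 48 h exposure of cells in 96-well plates to a single concentration of compound; below 10 was considered active.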 Unmarked numbers belong to inactive results. Calls of active or inactive are those of the source.
Each compound was assayed on HOP-62 NSCLC (assay: NCI-60 one-dose screen, 48 h (100 = growth as untreated, 0 = no growth, -100 = all killed)). Conditions: 10 µM unless noted.
Experimental: Growth inhibition of the HOP-62 human Non-Small Cell Lung tumor cell line is measured as a screen for anti-cancer activity. Cells are grown in 96 well plates and exposed to the test compound for 48 hours. Compounds are tested at a single concentration, which is 10^-5 M for most compounds. The reported endpoint is percent growth (GI% or GIPRCNT), where numbers from 0 - 100% represent growth inhibition, and numbers from -100% - 0 represent cell death. For example, a value of 40 represents 60% growth inhibition. A value of 0 means no net growth occurred over the course of the experiment. A value of -40 indicates 40% of cells at the beginning of the experiment died by the end of the experiment. A value of -100 means all cells are dead at the end of the experiment.
NCI-60 Human Tumor Cell Lines Screen was performed using the standard one-dose NCI protocol, which is described in more detail at https://dtp.cancer.gov/discovery_development/nci-60/default.htm.
Compounds with GIPRCNT values below 10 were considered active. Activity score was based on GIPRCNT using the following formula: […]
Score is 0 for GIPRCNT values of 100 or above, 50 for GIPRCNT values of 0, and 100 for GIPRCNT values of -100.

SMILES | growth
CC(C)CCC[C@@H](C)[C@H]1CC[C@H]2[C@@H]3CC=C4C[C@@H](OC(=O)Cc5ccc(N(CCCl)CCCl)cc5)CC[C@]4(C)[C@H]3CC[C@]12C | 105%
Cc1cc(NC(=O)/C=C/c2ccc([N+](=O)[O-])cc2)ccc1S(=O)(=O)F | 103%
COC[CH2][Hg][C]#[C][Hg][CH2]COC | 98.5%
O=[N+]([O-])c1ccc2cnn(CSP(=S)(c3ccccc3)c3ccccc3)c2c1 | 59.3%
C[C@]12CC[C@@H]3C4=C(CC[C@H]3[C@@H]1CC[C@@H]2O)CC(=O)CC4 | 103%
CC(C)(C)NCC(O)c1ccccc1Cl (stereo not given) | 29.3%
NC(=O)C(Cl)Cl | 102%
[N-]=[N+]=NC(C(=O)O)c1ccccc1 (stereo not given) | 101%
N#[N+]c1cnc([O-])[nH]c1=O | 105%
CNC(=O)Oc1cc(C(C)C)ccc1Sc1ccc(C(C)C)cc1OC(=O)NC | 75.9%
Nc1c(Br)cc([N+](=O)[O-])cc1[N+](=O)[O-] | 117%
COc1cc(CNCCc2ccc(Cl)cc2)cc(OC)c1O | 83.3%
O=C(c1cccs1)C1NO[N+]([O-])=C1c1cccs1 (stereo not given) | 89.6%
[Cl][Hg][n]1cnc2c(Cl)c(Cl)c(Cl)cc21 | 109%
CCC[CH2][Sn]([CH2]CCC)([CH2]CCC)[O]C(=O)CC | -88.9% (active)
COc1cc2c(cc1OC)CN(C)C(C)C2 (stereo not given) | 92%
CC(=O)O[C@@H]1C2=C(C)C3(CC3)[C@@](C)(O)C(=O)C2=C[C@@]1(C)CO | -10.1% (active)
O=[N+]([O-])c1cccc([As]=[As]c2cccc([N+](=O)[O-])c2)c1 (stereo not given) | -95.1% (active)
Nc1ccc(N)c2c1Oc1ccccc1O2 | 95.5%
CC(C)Nc1ccc(Nc2ccccc2)cc1 | 35.3%

SMILES | growth
CCOC(=O)Nc1cc(Cl)c([N+](=O)[O-])c(NC(=O)OCC)n1 | 126%
COc1cccc2c1C(=O)c1c(O)c3c(c(O)c1C2=O)CC(O)(/C(C)=N/NC(=O)CCC(=O)N/N=C(\C)C1(O)Cc2c(O)c4c(c(O)c2C(OC2CC(N)C(O)C(C)O2)C1)C(=O)c1c(OC)cccc1C4=O)CC3OC1CC(N)C(O)C(C)O1 (stereo not given) | -31.3% [5 µM] (active)
C[CH2][Pb]([CH2]C)([CH2]C)[O]C(=O)COC | -16.2% (active)
N#CC1=C(N)Oc2cc3c(cc2C1c1cccs1)OCO3 (stereo not given) | 26.3%
CC(=O)O[C@H]1CCC2(C)C(=CCC3C2CCC2(C)/C(=N/OC(=O)c4ccc(N(CCCl)CCCl)cc4)CCC32)C1 (stereo not given in full) | -60.8% (active)
C[CH2][Sn]([CH2]C)([CH2]C)[NH]S(=O)(=O)c1ccc(C)cc1 | 121%
NC(Cc1ccc2c(c1)OCO2)c1ccc2c(c1)OCO2 (stereo not given) | 105%
CC(/C=N/N=C(N)N)=N\N=C(N)N | 64.2%
O=C(/C=C/c1ccccc1)N[C@@H](CO)Cc1cnc[nH]1 | 101%
CCOCC1(CCc2ccccc2)C(=O)NC(=S)NC1=O | 104%
O=C(O)CNC(=O)c1ccccc1 | 93.4%
CC(C)OC(=S)[S-].[Au+].c1ccc([PH+](c2ccccc2)c2ccccc2)cc1 | 76%
CC(=O)Nc1ccc(Cc2ccc(NC(C)=O)cc2)cc1 | 94.1%
CC(C)(C)N(Cc1ccccc1)N=O | 99.4%
CC1(CF)NC(=O)NC1=O (stereo not given) | 107%
Cc1ccc(N)cc1[As]=[As]c1cc(N)ccc1C (stereo not given) | 14.9%
CC1(C)CC2(CC(C)(C)c3cc(O)c(O)cc32)c2cc(O)c(O)cc21 | 95.9%
C/C(=C\c1cc(C(F)(F)F)n(-c2ccc(N)cc2)n1)[C@@H]1C[C@@H]2O[C@]2(C)CCC[C@H](C)[C@H](O)[C@@H](C)C(=O)C(C)(C)[C@@H](O)CC(=O)O1 | 19.2%
CCCCOC(=O)c1ccccc1C(=O)O.CCCCOC(=O)c1ccccc1C(=O)O.[Cu+2] | 127%
CCCCCCCCCCOc1ccc(C(=O)Oc2ccc(CSP3(=O)OCC4OC(n5ccc(=O)[nH]c5=O)C(F)C4OP(=O)(O)OCC4OC(n5cnc6c(N)ncnc65)C(F)C4O3)cc2)cc1 (stereo not given) | 111%

Reference: PubChem BioAssay (NCI)
